Values quoted from earlier work, collected in PubChem BioAssay AID977611.
The campaign covered roughly 3,900 compounds. About 3,900 (100%) were called active. Cut-off not given; nearly all actives show Kd up to about 4200 µM. The set was probably picked from earlier hits. The list shows a part of the results. *1 amine or outer side, *2 acyl side, *3 side chain or, on linkers, in order; H or OH if unused. Where a SMILES comes first, the peptide text is derived from it. [ ]: non-standard residue; d: D form. The star is where a group is joined. X3 = CCCCCC[C@](C)(N[C@@H](O)CN)[C@H](O)N([C@@H](CC(C)C)C(=O)[*:2])[*:1]; Thr(P(OH)3+) = C[C@@H](O[P+](O)(O)O)[C@H](N)C(=O)O; Orn(CH(NH2)2) = NC(N)NCCC[C@H](N)C(=O)O; X4 = CCCCCC[C@](C)(N[*:1])C(=O)[*:2]; X1 = CCCC[C@@](C)(N[*:1])C(=O)[*:2]; X2 = CCCC[C@](C)(N[*:1])C(=O)[*:2]; Suc = O=C(CCC(=O)[*:2])[*:1]; Bz = O=C(c1ccccc1)*

Assay: PubChem AID 977611
Conditions: PDB protein-ligand complexes, literature Kd

**Q.** For O=C1C=C(O)C(=O)C=C1O, which Kd (protein: 5-chloro-2-hydroxyhydroquinone dehydrochlorinase (TftG), PDB entry 4lbp) is on record?
**A.** 11.4 µM (active)

**Q.** Which Kd (protein: Dual specificity mitogen-activated protein kinase kinase 1, Human MEK1 kinase, PDB entry 3wig) does the source give for CNS(=O)(=O)Nc1nccc(Cc2c(C)c3ccc(Oc4ncccn4)cc3oc2=O)c1F here?
**A.** 0.0023 µM (active)

**Q.** Which Kd (protein: NAD-DEPENDENT PROTEIN DEACYLASE SIRTUIN-5, MITOCHONDRIAL zebrafish Sirtuin 5, PDB entry 4utn) does the source give for CC(C)C[C@H](NC(=O)[C@@H](NC(=O)CNC(=O)c1ccccc1)C(C)C)C(=O)N[C@@H](CCCCNC(=O)CCC(=O)O)C(=O)N[C@@H](CCC(=O)O)C(=O)N[C@@H](Cc1ccc(O)cc1)C(=O)NCC(=O)N[C@H](C(=O)O)C(C)C (Bz-GVLK(Suc)EYGV-OH) here?
**A.** 0.71 µM (active)

**Q.** Which Kd (protein: NAD-DEPENDENT PROTEIN DEACYLASE SIRTUIN-5, MITOCHONDRIAL zebrafish Sirtuin 5, PDB entry 4utr) does the source give for CC(C)C[C@H](NC(=O)[C@@H](NC(=O)CNC(=O)c1ccccc1)C(C)C)C(=O)N[C@@H](CCCCN)C(=O)N[C@@H](CCC(=O)O)C(=O)N[C@@H](Cc1ccc(O)cc1)C(=O)NCC(=O)N[C@H](C(=O)O)C(C)C (Bz-GVLKEYGV-OH) here?
**A.** 0.7 µM (active)

**Q.** And the Kd (protein: NAD-DEPENDENT PROTEIN DEACYLASE SIRTUIN-5, MITOCHONDRIAL zebrafish Sirtuin 5, PDB entry 4utv)?
**A.** 8.2 µM (active)

**Q.** What about the Kd (protein: NAD-DEPENDENT PROTEIN DEACYLASE SIRTUIN-5, MITOCHONDRIAL zebrafish Sirtuin 5, PDB entry 4utx) of the same compound?
**A.** 5.78 µM (active)

**Q.** And the Kd (protein: NAD-DEPENDENT PROTEIN DEACYLASE SIRTUIN-5, MITOCHONDRIAL zebrafish Sirtuin 5, PDB entry 4uu7)?
**A.** 0.83 µM (active)

**Q.** And the Kd (protein: NAD-DEPENDENT PROTEIN DEACYLASE SIRTUIN-5, MITOCHONDRIAL zebrafish Sirtuin 5, PDB entry 4uu8)?
**A.** 0.29 µM (active)

**Q.** And the Kd (protein: NAD-DEPENDENT PROTEIN DEACYLASE SIRTUIN-5, MITOCHONDRIAL zebrafish Sirtuin 5, PDB entry 4uua)?
**A.** 5.78 µM (active)

**Q.** With CC(=O)n1ccc2nc3ccc(Cl)cc3c-2c1 as the compound, how does the Kd (protein: Bromodomain adjacent to zinc finger domain protein 2B BAZ2B Bromodomain, PDB entry 4nra) read?
**A.** 65 µM (active)

**Q.** With c1ccc(-c2nsc(N3CCCNCC3)n2)cc1 as the compound, how does the Kd (protein: INTEGRASE, PDB entry 4ah9) read?
**A.** 3500 µM (active)

**Q.** For Cc1ccc(C(=O)N(CCCN)[C@@H](C2=C(Cc3ccccc3)C(O)c3ccc(Cl)cc3O2)C(C)C)cc1 (stereo partly drawn), which Kd (protein: KINESIN-LIKE PROTEIN KIF11, PDB entry 4bxn) is on record?
**A.** 0.01 µM (active)

**Q.** With O[C@@H](CC1c2ccccc2Sc2ccccc21)CN1CCCC1 as the compound, how does the Kd (protein: Renin, PDB entry 4gj8) read?
**A.** 500 µM (active)

**Q.** With Cc1ncc2c(n1)N(C)C(=O)C(=N)C2 as the compound, how does the Kd (protein: Caspase-6, PDB entry 4n5d) read?
**A.** 607 µM (active)

**Q.** With CC[C@H](C)[C@H](NC(=O)CNC(=O)[C@H](CCC(=O)O)NC(=O)CNC(=O)[C@H](CCC(=O)O)NC(=O)[C@H](CCC(=O)O)NC(=O)[C@H](CC(C)C)NC(=O)CNC(=O)[C@H](Cc1ccccc1)NC(=O)[C@H](Cc1c[nH]cn1)NC(=O)[C@H](Cc1ccc(O)cc1)NC(=O)[C@H](CC(=O)O)NC(=O)[C@@H](N)CC(C)C)C(=O)N[C@@H](CCCNC(N)N)C(=O)N[C@@H](CC(=O)O)C(=O)N[C@@H](CC(C)C)C(=O)N[C@@H](Cc1ccccc1)C(=O)N[C@H](C)CC(=O)O as the compound, how does the Kd (protein: The human retinoblastoma tumor suppressor protein (pRb), PDB entry 1o9k) read?
**A.** 0.34 µM (active)

**Q.** Which Kd (protein: C-terminal domain of human RAP74, PDB entry 2k7l) does the source give for CC[C@H](C)[C@H](NC(=O)[C@H](CC(C)C)NC(=O)[C@H](Cc1c[nH]cn1)NC(=O)[C@H](CC(=O)O)NC(=O)[C@H](CC(=O)O)NC(=O)[C@H](CCC(=O)O)NC(=O)[C@H](CC(=O)O)NC(=O)[C@@H](NC(=O)[C@H](CC(=O)O)NC(=O)[C@@H](N)CCC(=O)O)[C@@H](C)O[P+](O)(O)O)C(=O)N[C@@H](Cc1ccc(O)cc1)C(=O)N[C@@H](CC(C)C)C(=O)N[C@@H](CCC(=O)O)C(=O)N[C@@H](CCC(=O)O)C(=O)N[C@H](C(=O)N[C@@H](CC(C)C)C(=O)N[C@H](C(=O)N[C@@H](CCCNC(N)N)C(=O)N[C@H](C(=O)O)C(C)C)C(C)C)[C@@H](C)CC (H-ED[Thr(P(OH)3+)]DEDDHLIYLEEILV[Orn(CH(NH2)2)]V-OH) here?
**A.** 0.7 µM (active)

**Q.** With CC1CCN(c2cc(-c3ccc(C(F)(F)F)cc3)nc(N)n2)CC1 as the compound, how does the Kd (protein: Acetylcholine-binding protein AChBP, PDB entry 4qac) read?
**A.** 0.0004 µM (active)

**Q.** Which Kd (protein: Acetylcholine-binding protein AChBP, PDB entry 4qab) does the source give for Nc1nc(-c2ccc(C(F)(F)F)cc2)cc(N2CCOCC2)n1 here?
**A.** 0.0002 µM (active)

**Q.** For CCCCCC[C@](C)(NC(=O)[C@H](CC(=O)O)NC(=O)[C@H](CC(C)C)N[C@@H](O)[C@](C)(CCCCCC)N[C@@H](O)CN)C(=O)N[C@@H](CC(C)C)C(=O)N[C@@H](CC(=O)O)C(=O)N[C@@H](CC(C)C)C(=O)N[C@@H](C)C(=O)N[C@@H](CO)C(=O)O (H-[X3]D[X4]LDLAS-OH), which Kd (protein: 14-3-3 protein zeta/delta, PDB entry 4n84) is on record?
**A.** 0.51 µM (active)

**Q.** With CCCC[C@@](C)(NC(=O)CNC(=O)[C@@H](N)CCC(N)=O)C(=O)N[C@@H](CC(C)C)C(=O)N[C@@H](CC(=O)O)C(=O)N[C@@](C)(CCCC)C(=O)N[C@@H](CC(C)C)C(=O)N[C@@H](CC(=O)O)C(=O)N[C@@H](CC(C)C)C(=O)N[C@@H](C)C(=O)N[C@@H](CO)C(=O)O (H-QG[X1]LD[X2]LDLAS-OH) as the compound, how does the Kd (protein: 14-3-3 protein zeta/delta, PDB entry 4n7y) read?
**A.** 0.55 µM (active)

**Q.** Which Kd (protein: Retinal rod rhodopsin-sensitive cGMP 3',5'-cyclic phosphodiesterase subunit delta, PDB entry 4jv8) does the source give for c1ccc([C@@H]2Nc3ccccc3-c3nc4ccccc4n32)nc1 here?
**A.** 1.42 µM (active)

**Q.** Which Kd (protein: putative protease fromBacteroides thetaiotaomicron (ppBat), PDB entry 4d1y) does the source give for Cc1cc2nc3c(=O)[nH]c(=O)nc-3n(C[C@H](O)[C@H](O)[C@H](O)CO)c2cc1C here?
**A.** 0.074 µM (active)

**Q.** For O=C1N[C@@H](c2cccnc2)c2c(-c3ccccc3)n[nH]c21, which Kd (protein: Gag protein, PDB entry 4j93) is on record?
**A.** 20 µM (active)
